A short description of experiment [1]: qHTS assay to identify small molecule antagonists of the estrogen related receptor (ERR) signaling pathway from Tox21 library - cell viability counter screen (AID 1224834). Further: nearly all actives have a fitted effect of over 30% in size. Further: potency means the concentration at half of the fitted maximal effect. An outline of the steps: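 ERR cells, 2,000/well; 6 h settle at 37 C/5% CO2; pin-tool compound transfer in DMSO; 17.5 h at 37 C; CellTiter-Fluor, 30 min; fluorescence intensity.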
Experiment [2] deals with Luciferin 4-monooxygenase (Photinus pyralis) (UniProt P08659). Put plainly: qHTS assay to identify small molecule inhibitors of firefly luciferase (AID 1224835). Further: nearly all actives have a fitted effect of over 25% in size. An outline of the steps:
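Quantitative HTS format; KM concentrations of both substrates. Purified P. pyralis FLuc activity quantified from luminescence images.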

Experiment [3] in a line: qHTS assay to identify small molecule agonists of the constitutive androstane receptor (CAR) signaling pathway - cell viability counter screen (AID 1224836). Further: nearly all actives have a fitted effect of over 45% in size. An outline of the steps:
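Fluorescence from CellTiter-Fluor indicates live cells after 23 h exposure. The human hepatoma line expresses hCAR and a CYP2B6-2.2kb reporter. Incubation medium contains 0.75 uM PK11195 (final).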

A short description of experiment [4]: qHTS assay to identify small molecule antagonists of the constitutive androstane receptor (CAR) signaling pathway - cell viability counter screen (AID 1224837). Further: nearly all actives have a fitted effect of over 45% in size. An outline of the steps:
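Viability was measured with CellTiter-Fluor in a HepG2 line carrying stably transfected hCAR and a CYP2B6-2.2kb construct. Cells were exposed for 23 hr at 37 C to 15 compound concentrations with 50 nM CITCO as agonist.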

Experiment [5] has as its target Nuclear receptor subfamily 1 group I member 3 (Homo sapiens) (UniProt Q14994). Put plainly: qHTS assay to identify small molecule antagonists of the constitutive androstane receptor (CAR) signaling pathway (AID 1224838).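 Further: HepG2 cells stably expressing hCAR with CYP2B6 luciferase reporter stimulated by CITCO; nearly all actives have a fitted effect of over 40% in size.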 The essentials: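 Antagonist mode used CITCO at a final 50 nM to activate CAR in human hepatoma HepG2 cells carrying stable hCAR and a 2.2 kb CYP2B6 promoter-luciferase construct. Compounds were tested at 15 concentrations over 24 h, with luminescence as the end point.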

For experiment [6] the target is unchanged. Put plainly: qHTS assay to identify small molecule agonists of the constitutive androstane receptor (CAR) signaling pathway (AID 1224839). Further: nearly all actives have a fitted effect of over 15% in size. Further: potency means the concentration at half of the fitted maximal effect. The essentials:
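Stable hCAR/CYP2B6-2.2kb HepG2 line in DMEM with 10% FBS; compounds (15 concentrations) and 0.75 uM PK11195 final, 24 h at 37 C/5% CO2, then ONE-Glo luminescence after 30 min.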

Experiment [7] in a line: qHTS assay to identify small molecule antagonists of the estrogen related receptor signaling pathway with the pleiotropic PPARgamma coactivator (PGC) from Tox21 10K library - cell viability counter screen (AID 1224840; active means well fitted cell-killing curve with a large enough effect in the repeat runs, not every such curve was filed as active; further: nearly all actives have a fitted effect of over 40% in size; further: potency means the concentration at half of the fitted maximal effect). An outline of the steps:
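Multiplexed viability counter screen in the PGC/ERR cell line: cells treated with DMSO-dissolved compounds for 17.5 hours at 37 C, then viability measured as CellTiter-Fluor fluorescence.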

A short description of experiment [8]: qHTS assay to identify small molecule antagonists of the estrogen related receptor signaling pathway with the pleiotropic PPARgamma coactivator (PGC) from Tox21 10K library (AID 1224841; call rule not given here; further: actives are mostly falling curves and most rising ones were filed inactive; nearly all actives have a fitted effect of over 50% in size). The essentials:
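Steps: plate 2,000 PGC/ERR cells per well; incubate 6 h at 37 C with 5% CO2; transfer compounds from DMSO stocks by pin tool; incubate 18 h at 37 C; add One-Glo; measure luminescence 30 min later.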

Experiment [9] in a line: qHTS assay to identify small molecule agonists of the estrogen related receptor signaling pathway with the pleiotropic PPARgamma coactivator (PGC) from Tox21 10K library (AID 1224842). Further: nearly all actives have a fitted effect of over 15% in size. The essentials:
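PGC/ERR reporter cells (NTP line) were seeded 2,000 per well, rested 6 h at 37 C/5% CO2, then pin-dosed with compounds in DMSO for 18 h at 37 C; luciferase read by One-Glo luminescence after 30 min at room temperature.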

Experiment [10] can be described thus: qHTS assay to identify small molecule agonists of the hypoxia (HIF-1) signaling pathway (AID 1224846; active means well fitted activation curve with a large enough effect in the signal ratio in the repeat runs, not every such curve was filed as active; the % refers to the signal ratio). The essentials: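 Compounds from the Tox21 10K library, dissolved in DMSO, are tested for induction of a hypoxia response element–controlled beta-lactamase reporter in ME-180 cells. Exposure lasts 17 hrs at 37C after a 5 hr settling period, followed by CCF4-AM FRET substrate.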

Experiment [11] can be described thus: qHTS assay to identify small molecule antagonists of the estrogen related receptor (ERR) signaling pathway from Tox21 library (AID 1224848). Further: nearly all actives have a fitted effect of over 50% in size. Further: potency means the concentration at half of the fitted maximal effect. An outline of the steps: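 First, 2,000 ERR cells per well were plated and held 6 h at 37 C/5% CO2. Next, compounds in DMSO were pinned in and left 18 h at 37 C. Finally, ONE-Glo was added and luminescence read after 30 min at room temperature.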

The nature of experiment [12]: qHTS assay to identify small molecule agonists of the estrogen related receptor (ERR) signaling pathway from Tox21 library (AID 1224849; calls by dose curve; further: nearly all actives have a fitted effect of over 15% in size). The conditions noted are these: ERR reporter cell line, ONE-Glo luciferase, 18 h. An outline of the steps: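 Cells carrying the ERR reporter were plated and allowed to settle for 6 h, exposed to library compounds for 18 h at 37 C, then lysed with ONE-Glo and luminescence measured.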

The nature of experiment [13]: qHTS RealTime-Glo MT Cell Viability Assay in HepG2 cells - 24 hour (AID 1224867). Further: nearly all actives have a fitted effect of over 50% in size. Further: potency means the concentration at half of the fitted maximal effect. An outline of the steps:
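Tox21 10K library screened in qHTS format on HepG2 cells carrying RealTime-Glo reagents. Compounds were added after a 5 h preincubation, and the luminescent signal from continuous culture was measured repeatedly during 40 h treatment.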

A short description of experiment [14]: qHTS RealTime-Glo MT Cell Viability Assay in HEK293 cells - 32 hour (AID 1224868). Further: nearly all actives have a fitted effect of over 50% in size. Further: potency means the concentration at half of the fitted maximal effect. An outline of the steps:
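Luminescence generated by NanoLuc from substrate produced by living HEK293 cells served as the viability signal. Each value reflects the reading at its stated time point during continuous 40 h compound exposure at 37 C.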

Experiment [15] is described as follows: A CellTox Green Cytotoxicity Assay to monitor cytotoxicity in HEK293 cells - 0 hour (AID 1224869). Further: nearly all actives have a fitted effect of over 50% in size. An outline of the steps:
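Cells (HEK293, 600/well) and dye reagent are dispensed together. After 5 h at 37 C, 23 nL compound is pinned in. Plates stay at 37 C for 40 h with fluorescence read at 0h, 8h, 16h, 24h, 32h and 40h.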

Experiment [16] can be described thus: qHTS RealTime-Glo MT Cell Viability Assay in HepG2 cells - 40 hour (AID 1224870). Further: nearly all actives have a fitted effect of over 50% in size. The essentials:
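HepG2 cells mixed with RealTime-Glo MT reagents (NanoLuc plus cell-permeant prosubstrate) were seeded at 600 cells/well, incubated 5 h at 37 C/5% CO2, then pinned with compounds in DMSO; nonlytic luminescence tracked viability during 40 h treatment.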

Experiment [17] can be described thus: qHTS assay to identify small molecule agonists of the hypoxia (HIF-1) signaling pathway - cell viability counter screen (AID 1224844; calls by dose curve; further: nearly all actives have a fitted effect of over 50% in size; further: potency means the concentration at half of the fitted maximal effect). An outline of the steps:
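Cytotoxicity was measured in parallel with the HRE-driven beta-lactamase readout: after 17 hrs of compound exposure at 37C, HRE-bla ME-180 cells received CellTiter-Glo and luminescence was recorded 30 min later.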

The target of experiment [18] is Thyrotropin receptor (Homo sapiens) (UniProt P16473). The experiment is described as follows: qHTS assay to identify small molecule agonists of the thyroid stimulating hormone receptor (TSHR) signaling pathway (AID 1224843; calls by dose curve; further: nearly all actives have a fitted effect of over 45% in size). The essentials:
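Compounds are titrated over 15 concentrations, in triplicate, onto TSHR-HEK293 cells seeded at 800/well. Plates sit 30 min at room temperature before cAMP-d2 and anti-cAMP cryptate are added; signal is read after a further hour.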

The nature of experiment [19]: qHTS assay to identify small molecule agonists of H2AX (AID 1224845; active means well fitted activation curve with a large enough effect in the signal ratio in the repeat runs, not every such curve was filed as active; the % refers to the signal ratio). The essentials: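 Wild-type CHO-K1 cells plated overnight, then exposed 3 hr at 37C to compounds at 15 concentrations (0.76% DMSO). Lysed, then HTRF anti-pH2AX(S139)-cryptate/anti-H2AX-d2 detection after 24 hr at room temperature; emissions 665 and 620 nm.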
A short description of experiment [20]: qHTS assay to identify small molecule agonists of H2AX - cell viability counter screen (AID 1224847; calls by dose curve; further: top concentration of the series differs between compounds; nearly all actives have a fitted effect of over 30% in size). The essentials:
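Viability of CHO-K1 (wild type) cells after 3 hr compound exposure was measured by CellTiter-Glo luminescence.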

[21] abbreviates: at 92.4 µM (top of the series) unless noted.

Records with an inconclusive call do not appear. Where a structure was tested more than once in an assay, its records may differ in their call. Active and inactive are the calls of the source. Unless noted, the call rests on the fitted dose curve; in most records, active means well fitted curve in the direction sought with a large enough effect in the repeat runs; inconclusive means weak or mixed curves; inactive means no such curve, though single readings can be large; an effect the other way counts as inactive or inconclusive.

From PubChem BioAssay (Tox21) come the findings set out here.
On the % scale 0 is the no-effect control and ±100 the full control effect.

Chain of Thyrotropin receptor (Homo sapiens) (P16473 whole entry, looked up): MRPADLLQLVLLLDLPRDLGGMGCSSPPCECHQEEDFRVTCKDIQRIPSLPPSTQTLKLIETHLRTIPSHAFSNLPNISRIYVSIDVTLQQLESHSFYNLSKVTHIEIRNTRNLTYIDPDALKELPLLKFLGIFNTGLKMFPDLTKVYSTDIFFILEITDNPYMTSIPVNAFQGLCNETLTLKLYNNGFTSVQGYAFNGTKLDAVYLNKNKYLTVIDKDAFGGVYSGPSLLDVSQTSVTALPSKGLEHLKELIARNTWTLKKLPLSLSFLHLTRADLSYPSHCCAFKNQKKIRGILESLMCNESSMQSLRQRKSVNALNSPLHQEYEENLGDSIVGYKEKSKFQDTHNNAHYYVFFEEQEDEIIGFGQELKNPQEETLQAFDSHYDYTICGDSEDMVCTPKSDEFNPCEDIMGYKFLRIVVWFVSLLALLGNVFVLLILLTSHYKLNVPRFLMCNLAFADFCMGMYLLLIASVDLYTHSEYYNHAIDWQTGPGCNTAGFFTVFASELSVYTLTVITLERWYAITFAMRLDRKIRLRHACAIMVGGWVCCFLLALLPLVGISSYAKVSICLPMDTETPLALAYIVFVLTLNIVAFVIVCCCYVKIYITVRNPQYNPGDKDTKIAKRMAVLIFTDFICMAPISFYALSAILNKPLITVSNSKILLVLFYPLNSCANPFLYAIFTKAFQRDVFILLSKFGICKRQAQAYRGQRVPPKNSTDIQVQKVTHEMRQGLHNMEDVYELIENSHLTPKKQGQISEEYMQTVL
Chain of Luciferin 4-monooxygenase (Photinus pyralis) (P08659 whole entry, looked up): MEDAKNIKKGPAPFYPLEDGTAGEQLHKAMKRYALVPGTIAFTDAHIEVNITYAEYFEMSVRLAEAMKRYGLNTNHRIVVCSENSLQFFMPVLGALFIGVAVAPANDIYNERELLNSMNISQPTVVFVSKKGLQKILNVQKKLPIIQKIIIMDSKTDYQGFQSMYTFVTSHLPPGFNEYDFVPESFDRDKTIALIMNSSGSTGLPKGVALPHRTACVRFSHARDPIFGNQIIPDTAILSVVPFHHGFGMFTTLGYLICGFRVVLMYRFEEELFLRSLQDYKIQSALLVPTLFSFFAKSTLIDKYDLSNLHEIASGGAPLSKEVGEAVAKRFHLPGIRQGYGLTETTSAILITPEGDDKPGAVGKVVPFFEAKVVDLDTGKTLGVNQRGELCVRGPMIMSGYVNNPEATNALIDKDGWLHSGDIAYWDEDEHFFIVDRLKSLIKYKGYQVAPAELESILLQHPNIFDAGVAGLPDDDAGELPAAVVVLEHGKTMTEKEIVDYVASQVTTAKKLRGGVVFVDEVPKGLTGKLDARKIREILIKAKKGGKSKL
Chain of Nuclear receptor subfamily 1 group I member 3 (Homo sapiens) (Q14994 whole entry, looked up): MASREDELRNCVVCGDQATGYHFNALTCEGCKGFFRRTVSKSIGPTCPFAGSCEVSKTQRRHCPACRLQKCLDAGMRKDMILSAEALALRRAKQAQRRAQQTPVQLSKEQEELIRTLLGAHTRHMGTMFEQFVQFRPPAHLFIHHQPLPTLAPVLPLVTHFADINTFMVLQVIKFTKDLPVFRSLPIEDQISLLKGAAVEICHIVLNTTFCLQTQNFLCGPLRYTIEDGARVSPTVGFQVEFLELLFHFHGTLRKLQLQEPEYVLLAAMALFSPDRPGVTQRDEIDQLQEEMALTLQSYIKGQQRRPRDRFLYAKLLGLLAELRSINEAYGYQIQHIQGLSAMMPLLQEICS

For `CC(=O)N/N=C/c1ccc([N+](=O)[O-])o1`, the Potency entry in [1], in experiment [2], in experiment [3], in [4], in [5] and in experiment [6] was “inactive” in each case. Also, the Potency result in [7], in experiment [8], in experiment [9], in [11], in experiment [13] and in experiment [14] was “inactive” each time. Further, the Potency result in [15] and in experiment [16] was “inactive” each time. For the same compound, in experiment [10], the call was inactive. Further, the activity change, positive = activation in [12] (setting [21]) was -10.2% [at 42.5 µM] (inactive).

`C[C@]12CC[C@@H]3c4ccc(O)cc4CC[C@H]3[C@@H]1CC[C@@H]2OC(=O)CCC1CCCC1`: the Potency in experiment [1] was 61.1 µM (active) and inactive; in [6] it was 15.4 µM (active); in experiment [7] it was 61.1 µM (active) and inactive; in experiment [11] it was 54.5 µM (active); in experiment [13], 49 µM (active) and inactive; in experiment [14] it was 43.6 µM (active). Moreover, the Potency result in experiment [2], in [3], in experiment [4], in experiment [5], in experiment [8] and in experiment [9] was “inactive” in each case. Further, the Potency entry in experiment [17], in [15] and in experiment [16] was “inactive” throughout. Besides, the compound was classed as inactive in experiment [10]. For the same compound, the activity change, positive = activation in experiment [12] (at 42.5 µM (top of the series)) was -30% (inactive); in [12] (at 92.4 µM (top of the series)) it was -67.7% (inactive).

With `CC=C(Cl)Cl`, the Potency entry in experiment [1], in experiment [2], in experiment [3], in experiment [4], in experiment [5] and in [6] was “inactive” in each case. Besides, the Potency entry in experiment [7], in [18], in [17], in experiment [19], in experiment [20] and in [13] was “inactive” in each case. Moreover, the Potency entry in experiment [14], in [15] and in [16] was “inactive” throughout. In addition, in [10], the compound was classed as inactive.

With `CCC(=O)OC`, the Potency result in [1], in [2], in [3], in experiment [4], in experiment [5] and in [6] was “inactive” throughout. The Potency entry in experiment [7], in experiment [18], in experiment [17], in experiment [19], in experiment [13] and in [14] was “inactive” in each case. In addition, the Potency entry in [15] and in [16] was “inactive” in each case. Besides, the result in experiment [10] was inactive.

Turning to `CCC(C)COC(=O)CC(C)C` (stereo unspecified), the Potency result in [1], in [2], in [3], in [4], in experiment [5] and in [6] was “inactive” each time. In addition, the Potency entry in experiment [7], in [18], in experiment [19], in experiment [20], in experiment [13] and in experiment [14] was “inactive” throughout. Also, the Potency result in [15] and in experiment [16] was “inactive” each time. For the same compound, the Potency in experiment [17] is 19.5 µM (active).

For `CCC(=O)C1CC(C(C)C)CC=C1C` (stereo unspecified), the Potency entry in [1], in experiment [2], in [3], in experiment [4], in [5] and in experiment [6] was “inactive” each time. Moreover, the Potency result in [7], in experiment [8], in experiment [9], in experiment [19], in [11] and in experiment [13] was “inactive” in each case. Also, the Potency result in experiment [14], in experiment [15] and in experiment [16] was “inactive” in each case. Besides, the activity change, positive = activation in [12] (setting [21]) was 5.57% (inactive).
